Test results as given in PubChem BioAssay (NCATS).
Inconclusive results are not listed. A number with no mark means an inactive call. Activity calls are given as the source filed them. The call rests on the fitted dose curve; in most records, active means well fitted inhibition curve with a large enough effect; inconclusive means small, poorly fitted or top-dose-only effect; inactive means flat fitted curve, though single readings scatter. Bridge positions count the residues as written; N and C are the ends. Peptide text beside a SMILES is read from it.

Biological target: Luciferin 4-monooxygenase (Photinus pyralis) (UniProt P08659)
Experiment: Biochemical firefly luciferase enzyme assay for NPC (AID 624030);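 further: purified P. pyralis luciferase at 10 nM with luciferin and ATP substrate; 0% = DMSO and -100% = full luciferase inhibition by PTC124 control; nearly all actives have a fitted effect of over 70% in size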
Details: purified P. pyralis luciferase, luminescence, 5 min; series mostly up to 58.6 µM; activity change, negative = inhibition: at the top concentration
How it was run: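 Purified P. pyralis luciferase at 10 nM in 50 mM Tris Acetate (final), luminescence read within 5 minutes of enzyme addition to compounds. Activity normalised to PTC124 versus DMSO; concentration-response curves classed by r2, magnitude and activity.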

Chain of Luciferin 4-monooxygenase (Photinus pyralis) (P08659 whole entry, looked up): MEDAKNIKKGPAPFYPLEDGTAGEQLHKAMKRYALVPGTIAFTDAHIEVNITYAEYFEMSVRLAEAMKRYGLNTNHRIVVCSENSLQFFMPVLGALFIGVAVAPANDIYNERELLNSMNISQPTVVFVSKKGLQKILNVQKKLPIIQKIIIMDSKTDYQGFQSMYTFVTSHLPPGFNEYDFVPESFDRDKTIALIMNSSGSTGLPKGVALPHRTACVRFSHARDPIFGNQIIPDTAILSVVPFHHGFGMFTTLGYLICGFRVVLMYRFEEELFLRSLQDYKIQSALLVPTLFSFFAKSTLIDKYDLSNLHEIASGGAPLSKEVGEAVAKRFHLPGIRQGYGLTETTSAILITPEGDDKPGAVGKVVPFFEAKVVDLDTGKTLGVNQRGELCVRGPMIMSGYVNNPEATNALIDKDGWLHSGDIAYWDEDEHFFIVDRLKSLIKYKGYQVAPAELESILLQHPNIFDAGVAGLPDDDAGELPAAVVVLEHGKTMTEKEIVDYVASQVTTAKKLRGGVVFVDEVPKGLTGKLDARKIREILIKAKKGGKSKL

Compound | activity change, negative = inhibition | Potency
C[C@@H]1O[C@@]2(CS1)CN1CCC2CC1 | -0.752% | –
NCCCCC(NC(=O)C1CCCN1C(=O)C1CSSCC(N)C(=O)NC(Cc2ccc(O)cc2)C(=O)NC(Cc2ccccc2)C(=O)NC(CCC(N)=O)C(=O)NC(CC(N)=O)C(=O)N1)C(=O)NCC(N)=O (stereo not given) | – | inactive
Cc1nc2n(c(=O)c1CCN1CCC(c3noc4cc(F)ccc34)CC1)CCC[C@@H]2O | -0.576% | –
C[N+](C)(C)CCOP(=O)(O)OP(=O)([O-])OCC1OC(n2ccc(N)nc2=O)[C@H](O)[C@@H]1O (stereo not given in full) | -4.62% | –
CCCCCCCCCCCCCCCC(=O)O[C@@H]1CC(C)=C(\C=C/C(C)=C\C=C/C(C)=C\C=C\C=C(C)\C=C\C=C(C)\C=C\C2=C(C)C[C@@H](OC(=O)CCCCCCCCCCCCCCC)CC2(C)C)C(C)(C)C1 | -3.65% | –
COCC1=C(C(=O)OC(C)OC(=O)OC(C)C)N2C(=O)C(NC(=O)/C(=N\OC)c3csc(N)n3)C2SC1 (stereo not given) | 1.77% | –
OCC1OC(OC2C(CO)OC(OC3C(CO)OC(O)C(O)C3O)C(O)C2O)C(O)C(O)C1O (stereo not given) | -1.03% | –
NCCCCC(NC(=O)C1CCCN1C(=O)C1CSSCC(N)C(=O)NC(Cc2ccccc2)C(=O)NC(Cc2ccccc2)C(=O)NC(CCC(N)=O)C(=O)NC(CC(N)=O)C(=O)N1)C(=O)NCC(N)=O (stereo not given) (H-CFFQNCPKG-NH2; disulfide 1-6; configuration not given here) | 0.329% | –
CC[C@H]1OC(=O)C[C@@H](O)[C@H](C)[C@@H](O[C@@H]2O[C@H](C)C[C@H](N(C)C)[C@@H]2O)[C@@H](CC=O)C[C@@H](C)C(=O)/C=C\[C@]2(C)O[C@H]2[C@@H]1C | 0.104% | –
COc1cc(/C=C/C(=O)O[C@H]2CC[C@]34C[C@]35CC[C@]3(C)[C@@H]([C@H](C)CCC=C(C)C)CC[C@@]3(C)C5CCC4C2(C)C)ccc1O (stereo not given in full) | -0.729% | –
CC(=O)OC1CCC2(C)C(=CCC3C2CCC2(C)C(C(C)=O)CCC32)C1 (stereo not given) | 0.644% | –
Fc1ccc(C2CCNCC2COc2ccc3c(c2)OCO3)cc1 (stereo not given) | 8.57% | –
C/C(=C(/CCOC(=O)c1ccccc1)SS/C(CCOC(=O)c1ccccc1)=C(\C)N(C=O)Cc1cnc(C)nc1N)N(C=O)Cc1cnc(C)nc1N | -11% | –
Cc1cccc(C)c1N(CCCc1cccnc1)C(=O)[C@@H](C)N | 0.23% | –
COc1cc2c(c(OC)c1OC)-c1c(cc3c(c1OC)OCO3)CC(C)C(C)(O)C2 (stereo not given) | -6% | –
NC(N)=NCCCC(N)C(=O)O (stereo not given) | -0.701% | –
CC(C)N(Cc1ccccc1)C(C)C (tested in a mixture with another compound) | 0.335% | –
CC(C)(C)CC(=O)OCC(=O)[C@@]12OC(C)(C)O[C@@H]1C[C@H]1[C@@H]3CCC4=CC(=O)C=C[C@]4(C)[C@@]3(F)[C@@H](O)C[C@]12C | -1.17% | –
CC(=O)O[C@]1(C(=O)CO)[C@@H](C)C[C@H]2[C@@H]3CCC4=CC(=O)C=C[C@]4(C)[C@@]3(F)[C@@H](O)C[C@]21C | 0.331% | –
CC(C)(C)NC(=O)[C@H]1CC[C@H]2[C@@H]3CC=C4C=C(C(=O)O)CC[C@@]4(C)[C@H]3CC[C@]12C | -5.42% | –
CC1(C)C(C(=O)O)N2C(=O)CC2S1(=O)=O (stereo not given) | 2.81% | –
CC/C(O)=N/S(=O)(=O)c1ccc(-c2c(-c3ccccc3)noc2C)cc1 | -3.47% | –
O=C(CO)C(O)C(O)C(O)CO (stereo not given) | 2.01% | –
CC(CSC(=O)c1ccccc1)C(=O)N1CC(Sc2ccccc2)CC1C(=O)O (stereo not given) | -1.79% | –
CCCCC/C=C/C/C=C/CCCCCCCC(=O)NC(C)c1ccccc1 (stereo not given) | -0.61% | –
C(=C1NCCN1)c1cccc2ccccc12 | 0.0122% | –
CCCCCCC(=O)O[C@@H]1CC[C@H]2[C@@H]3CCc4cc(O)ccc4[C@H]3CC[C@]12C | -0.804% | –
CO[C@@H]1[C@@H](OC2OC(C)C(OC3CC(C)(O)C(O)C(C)O3)C(N(C)C)C2O)[C@@H](CC=O)C[C@@H](C)[C@@H](OC2CCC(N(C)C)C(C)O2)/C=C/C=C/C[C@@H](C)OC(=O)C[C@H]1OC(C)=O (stereo not given in full) | -0.0945% | –
Cc1c(C)c2c(c(C)c1OC(=O)CCC(=O)OCCO)CC[C@](C)(CCC[C@H](C)CCC[C@H](C)CCCC(C)C)O2 | 4.26% | –
C[N+]1(C)CCN(C[C@@](O)(c2ccccc2)C2CCCCC2)CC1 | -1.92% | –
